Laboratory results: PubChem BioAssay
The source made the active and inactive calls.

Test: E. coli DRC41 culture turbidity changes, primary screen, E. coli filamentation inducer project, strain DRC41, OD650, 48 h (AID 1152);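 note: E. coli MC1000 strain DRC41 lacking acrAB efflux pump and sulA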
Details: E. coli DRC41 (acrAB sulA), higher = more signal, called active from +8 up or from −8 down

z-score, inactive:
COC(=O)c1c2oc(c1C(=O)OC)C(=O)N[C@H](Cc1ccccc1)Cn1nncc1C1(CCCCC1)NC(=O)N[C@H](CO)CC2 1.74
CCOC1=C2C(c3ccc(C)cc3)N(S(=O)(=O)c3ccc(C)cc3)CC2n2c(=O)n(-c3ccccc3)c(=O)n2C1 (configuration not stated) -0.346
C[C@H]1C2[C@H](Cc3ccccc3)NC(=O)[C@]23C(=O)N[C@H](Cc2ccccc2)C(=O)N[C@H](Cc2ccccc2)C(=O)NC/C=C/CCC/C=C/C3[C@@H]2O[C@]12C (some centres not stated) 0.655
Cc1ccc(S[C@]2(C(=O)NCCCN(C)C)CC(=O)N(C(C)C)[C@@H]2c2ccc(CO)cc2I)cc1 0.997
O=C1O[C@@H](c2ccccc2)[C@@H](c2ccccc2)N2[C@@H](c3ccc(O)cc3)[C@]3(C(=O)Nc4ccccc43)[C@@H](C(=O)N3CCCCCCC3)[C@H]12 -0.779
COc1ccc(C#Cc2ccc3c(c2)[C@]2(C(=O)N3)[C@H](C(=O)N3CCN(c4ncccn4)CC3)[C@H]3C(=O)O[C@H](c4ccccc4)[C@H](c4ccccc4)N3[C@@H]2c2ccc(O)cc2)cc1 -0.475
COCCCNC(=O)[C@@]1(C)c2ccccc2C(=O)N(Cc2ccccc2)[C@H]1c1ccc(CO)cc1 -0.0509
C=CCC(OC(C)=O)[C@@H]1[C@@H](N(Cc2cc3ccccc3o2)C(=O)c2cccc3ccccc23)c2cc(OCCCO)ccc2N1C(=O)Cc1ccc(OC)cc1 (some centres not stated) -0.901
CC1CC/C=C\[C@H]2OC34C=CCN(c5ccc6ccccc6c5)C(=O)[C@H]3N(CCCCCO)C(=O)[C@@H]4C2C(=O)O1 (some centres not stated) -0.557
CN(C)CCCC[C@@H]1NC(=O)[C@@H]2C[C@H](C(=O)NCCCCCN)[C@H](c3ccc(O)cc3)N2C1=O 0.195
CC(=O)n1cc(C(O)C2C=CC3C(=O)N(c4ccccc4)C(=O)C3N2Nc2ccc(C#N)cc2)c2ccccc21 (configuration not stated) -0.947
COc1cc(NN2C(C(O)c3ccccc3)C=CC3C(=O)N(c4ccccc4)C(=O)C32)cc(OC)c1OC (configuration not stated) -0.26
C/C=C/[C@H](CCn1cc([C@H](O)c2ccccc2)nn1)[Si](C)(C)c1ccc(OC)cc1 -0.356
C=C(C(=O)CC[C@@H](OC(=O)c1cccnc1)c1ccc(CO)o1)C(C)C -0.766
C=CCC(OC(C)=O)[C@@H]1[C@@H](N(Cc2cc3ccccc3o2)C(=O)c2cccc3ccccc23)c2cc(OCCCO)ccc2N1C(=O)Cc1ccc2ccccc2c1 (some centres not stated) -0.288
Cc1ccccc1/C=C/C=O 0.871
[N-]=[N+]=NCc1ccccc1C[C@]1(C(=O)NCc2ccccc2)COC(c2ccc(OCCCO)cc2)=N1 0.104
COCCOC(=O)N1C(=O)[C@@]2(c3cc(C#CC4=CCCCC4)ccc31)[C@H](C(=O)N1CCN(c3ncccn3)CC1)[C@H]1C(=O)O[C@H](c3ccccc3)[C@H](c3ccccc3)N1[C@@H]2c1ccc(OCCO)cc1 -0.0557
COC(=O)C(CC#Cc1ccc2c(c1)[C@]1(C(=O)N2)[C@H](C(=O)N2CCCCCCC2)[C@H]2C(=O)O[C@H](c3ccccc3)[C@H](c3ccccc3)N2[C@@H]1c1ccccc1OCCO)C(=O)OC -0.984
NC(=O)[C@]1(Cc2ccccc2)N=C(c2ccc(OCCCO)cc2)O[C@@H]1c1ccccc1 -0.465
CCCCN1CC=CC23O[C@@H]4C=CCCOC(=O)C4[C@H]2C(=O)N(CCCO)[C@@H]3C1=O (some centres not stated) 0.62
C=CC[C@@]1(C(=O)OC)N=C(c2ccc(OCCCO)cc2)O[C@@H]1c1ccccc1CN=[N+]=[N-] 1.24
C=CC[C@@]1(C(N)=O)N=C(c2ccc(OCCCO)cc2)O[C@@H]1c1ccccc1N=[N+]=[N-] 1.3
Cc1ccc(N2C(=O)c3ccccc3[C@@H](C(=O)NCC(C)C)[C@@H]2c2ccc(CO)cc2)nc1 0.569
CN1C(=O)C2C=CC(C(O)c3ccc(Br)cc3)N(Nc3ccccc3)C2C1=O (configuration not stated) -0.506
CCCC[C@@H]1C[C@H]1[C@@H](NC(=O)c1ccccc1)c1ccccc1 -1.39
CN(C)CCCCCCNC(=O)[C@@H]1C[C@@H]2C(=O)NCC(=O)N2[C@@H]1c1cccc(OCCO)c1 0.492
